Test [1] in a line: qHTS assay for identifying genotoxic compounds that show differential cytotoxicity against isogenic chicken DT40 cell lines with known DNA damage response pathways - Rev3 mutant cell line (AID 743014). Note: nearly all actives have a fitted effect of over 55% in size. Note: potency is the fitted concentration of half-maximal effect.
Test [2] in a line: qHTS assay for identifying genotoxic compounds that show differential cytotoxicity against isogenic chicken DT40 cell lines with known DNA damage response pathways - Rad54/Ku70 mutant cell line (AID 743015). Note: nearly all actives have a fitted effect of over 60% in size. Note: potency is the fitted concentration of half-maximal effect.
Test [3] can be described thus: qHTS assay to identify small molecule antagonists of the androgen receptor (AR) signaling pathway - cell viability counter screen (AID 743033; note: nearly all actives have a fitted effect of over 45% in size).
Test [4] is described as follows: qHTS assay to identify small molecule antagonists of the androgen receptor (AR) signaling pathway using the MDA cell line - cell viability counter screen (AID 743041; note: nearly all actives have a fitted effect of over 45% in size). In a few lines:
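MDA-kb2 AR-luc cells (MMTV-luciferase, AR/GR responsive) treated with compounds plus R1881 agonist for 16 h at 37C. CellTiter-Fluor added at 15.5 h; fluorescence read after 30 min in the same wells.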

A short description of test [5]: qHTS assay to identify small molecule antagonists of the thyroid receptor (TR) signaling pathway - cell viability counter screen (AID 743064). Note: nearly all actives have a fitted effect of over 50% in size. Note: potency is the fitted concentration of half-maximal effect. In a few lines:
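GH3.TRE-Luc cells, 4 h pre-plating; cpd + T3 1 nM final; 37 °C 23.5 h; CellTiter-Fluor 30 min; fluorescence read.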

Test [6] in a line: qHTS assay to identify small molecule antagonists of the thyroid receptor (TR) signaling pathway (AID 743065). Note: nearly all actives have a fitted effect of over 55% in size. Note: potency is the fitted concentration of half-maximal effect. In a few lines: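 GH3.TRE-Luc rat pituitary cells (two TREs driving luciferase) were dosed with compound, then stimulated with 1 nM T3 (final) for 23.5 h at 37 C. ONE-Glo luminescence was the read-out, with CellTiter-Fluor fluorescence as the cytotoxicity counter-screen.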

In test [7] the test system is thyroid hormone receptor (rat, GH3 cells). The test is described as follows: qHTS assay to identify small molecule agonists of the thyroid receptor (TR) signaling pathway (AID 743066; calls by dose curve).
Test [8] can be described thus: qHTS assay to identify small molecule antagonists of the estrogen receptor alpha (ER-alpha) signaling pathway - cell viability counter screen (AID 743074; calls by dose curve;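 note: HEK293 cells carrying ER-alpha-UAS-bla reporter stimulated with 17beta-estradiol; nearly all actives have a fitted effect of over 45% in size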).
Test [9] can be described thus: qHTS assay to identify small molecule antagonists of the estrogen receptor alpha (ER-alpha) signaling pathway using the BG1 cell line - cell viability counter screen (AID 743081).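 Note: compound given together with 17beta-estradiol as the ER stimulus; nearly all actives have a fitted effect of over 45% in size.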
The target in the next test is Aromatase (Homo sapiens) (UniProt P11511). The experiment in a line: qHTS assay to identify aromatase inhibitors (AID 743083). Note: nearly all actives have a fitted effect of over 55% in size.
Chain of Aromatase (Homo sapiens) (P11511 whole entry, looked up): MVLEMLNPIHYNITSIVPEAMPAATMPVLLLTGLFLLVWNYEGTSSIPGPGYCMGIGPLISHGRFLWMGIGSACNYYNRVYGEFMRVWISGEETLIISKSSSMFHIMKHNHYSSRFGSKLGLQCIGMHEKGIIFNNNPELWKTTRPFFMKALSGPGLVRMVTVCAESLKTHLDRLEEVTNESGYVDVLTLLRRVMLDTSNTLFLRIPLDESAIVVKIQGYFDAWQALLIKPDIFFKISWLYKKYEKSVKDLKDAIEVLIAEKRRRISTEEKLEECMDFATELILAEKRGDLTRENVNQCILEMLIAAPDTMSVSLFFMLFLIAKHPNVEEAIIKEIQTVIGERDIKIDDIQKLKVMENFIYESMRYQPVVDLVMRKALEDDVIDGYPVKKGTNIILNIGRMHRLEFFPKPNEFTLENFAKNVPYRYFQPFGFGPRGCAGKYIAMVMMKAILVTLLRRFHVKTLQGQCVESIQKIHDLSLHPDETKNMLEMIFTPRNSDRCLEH
Test [10] is described as follows: qHTS assay for identifying genotoxic compounds that show differential cytotoxicity against isogenic chicken DT40 cell lines with known DNA damage response pathways - wild type cell line (AID 743012). Note: nearly all actives have a fitted effect of over 60% in size. Note: potency is the fitted concentration of half-maximal effect. The method in brief:
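Using parental DT40 (300 cells/well), compounds delivered in DMSO incubate 40 h at 37 C/5% CO2. CellTiter-Glo reagent then stands 30 min at room temperature, and luminescence gives cell viability.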

The target of test [11] is Estrogen receptor (Homo sapiens) (UniProt P03372). The experiment in a line: qHTS assay to identify small molecule agonists of the estrogen receptor alpha (ER-alpha) signaling pathway (AID 743075; calls by dose curve).
Chain of Estrogen receptor (Homo sapiens) (P03372 whole entry, looked up): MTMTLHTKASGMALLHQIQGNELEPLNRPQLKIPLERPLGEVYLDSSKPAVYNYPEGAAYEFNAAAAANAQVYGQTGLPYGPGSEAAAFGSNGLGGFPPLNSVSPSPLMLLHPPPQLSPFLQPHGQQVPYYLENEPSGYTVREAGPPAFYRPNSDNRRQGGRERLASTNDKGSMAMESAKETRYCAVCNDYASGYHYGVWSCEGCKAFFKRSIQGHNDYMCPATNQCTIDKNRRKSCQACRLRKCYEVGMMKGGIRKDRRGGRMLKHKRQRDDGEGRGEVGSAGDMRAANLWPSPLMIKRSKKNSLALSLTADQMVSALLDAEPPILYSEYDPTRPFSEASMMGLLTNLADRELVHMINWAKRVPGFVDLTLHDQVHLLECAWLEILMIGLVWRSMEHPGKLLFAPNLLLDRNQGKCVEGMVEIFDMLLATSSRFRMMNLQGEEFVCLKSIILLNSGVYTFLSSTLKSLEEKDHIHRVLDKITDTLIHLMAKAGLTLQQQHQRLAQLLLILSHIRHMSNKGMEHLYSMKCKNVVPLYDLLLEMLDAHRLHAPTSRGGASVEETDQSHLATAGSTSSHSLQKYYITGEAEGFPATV
Test [12] in a line: qHTS assay to identify small molecule antagonists of the estrogen receptor alpha (ER-alpha) signaling pathway using the BG1 cell line (AID 743080; calls by dose curve;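 note: BG1 cells stimulated with 17beta-estradiol alongside compound; nearly all actives have a fitted effect of over 25% in size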; note: potency is the fitted concentration of half-maximal effect). The method in brief: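 Luminescence from a 4×ERE-luciferase reporter in BG1-Luc-4E2 cells served as read-out. Cells, pre-cultured 5 days in stripped-serum phenol-red-free medium, were exposed to compound with 17beta-estradiol co-stimulation for 21.5 h at 37 C.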

Test [13] has as its target Estrogen receptor (Homo sapiens) (UniProt P03372). The experiment in a line: qHTS assay to identify small molecule antagonists of the estrogen receptor alpha (ER-alpha) signaling pathway (AID 743069; active = well fitted curve in the direction sought with a large enough effect in the signal ratio in the repeat runs, not every such curve was filed as active; the % refers to the signal ratio). In a few lines: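 HEK293 ER-alpha-UAS-bla GripTite cells, held overnight in 2% charcoal-stripped FBS, 5,000 cells/well, preincubated 4 h, then compound plus 17beta-estradiol for 18 h at 37C. Beta-lactamase read by LiveBLAzer B/G FRET substrate, 2 h at room temperature.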

For test [14] the target is unchanged. The experiment in a line: qHTS assay to identify small molecule agonists of the estrogen receptor alpha (ER-alpha) signaling pathway using the BG1 cell line (AID 743079). Note: nearly all actives have a fitted effect of over 20% in size. Note: potency is the fitted concentration of half-maximal effect. As to conditions: BG1Luc4E2 cells, ERE-luciferase agonist, 22 h; activation: at 70.3 µM (top of the series).
For test [15], the target named is Androgen receptor (Homo sapiens) (UniProt P10275). The test is described as follows: qHTS assay to identify small molecule antagonists of the androgen receptor (AR) signaling pathway using the MDA cell line (AID 743042; note: nearly all actives have a fitted effect of over 55% in size; note: potency is the fitted concentration of half-maximal effect). In a few lines:
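MDA-kb2 breast carcinoma cells carrying MMTV-luciferase (AR/GR responsive) were co-treated with compounds and the agonist R1881 for 16 h at 37C. Inhibition read as ONE-Glo luminescence; CellTiter-Fluor fluorescence measured in parallel for cytotoxicity.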

Test [16] shares this target. The test is described as follows: qHTS assay to identify small molecule agonists of the androgen receptor (AR) signaling pathway using the MDA cell line (AID 743040; note: nearly all actives have a fitted effect of over 20% in size; note: potency is the fitted concentration of half-maximal effect). In a few lines:
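MDA-kb2 breast carcinoma cells carrying MMTV-luciferase (responsive to AR and GR), plated 5 h then treated 16 h with compounds at 37C, 0% CO2. Read-out was ONE-Glo luminescence after 30 min at room temperature.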

Test [17] shares this target. The experiment in a line: qHTS assay to identify small molecule antagonists of the androgen receptor (AR) signaling pathway (AID 743035; active = well fitted inhibition curve with a large enough effect in the signal ratio in the repeat runs, not every such curve was filed as active; the % refers to the signal ratio). In a few lines:
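Using qHTS, AR-UAS-bla GripTite HEK293 cells received compound, then R1881, and were cultured 16 h at 37C/5% CO2 before a 2 h room-temperature LiveBLAzer B/G FRET substrate step and fluorescence measurement.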

The target is the same in test [18]. The experiment in a line: qHTS assay to identify small molecule agonists of the androgen receptor (AR) signaling pathway (AID 743036; active = well fitted activation curve with a large enough effect in the signal ratio in the repeat runs, with a control signal flat, not every such curve was filed as active; the % refers to the signal ratio; note: potency is the fitted concentration of half-maximal effect). The method in brief: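 AR-bla HEK293 cells, 2,000/well; 4 h preincubation 37C/5% CO2; compound (DMSO) 16 h at 37C; LiveBLAzer B/G FRET substrate 2 h RT; fluorescence intensity read-out.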

Inconclusive results are not listed. The source made the active and inactive calls. Unless noted, calls come from the whole dose curve; as a rule, active = well fitted curve in the direction sought with a large enough effect in the repeat runs; inconclusive = weak or mixed curves; inactive = no such curve, though single readings can be large; an effect the other way counts as inactive or inconclusive.

Chain of Androgen receptor (Homo sapiens) (P10275 whole entry, looked up): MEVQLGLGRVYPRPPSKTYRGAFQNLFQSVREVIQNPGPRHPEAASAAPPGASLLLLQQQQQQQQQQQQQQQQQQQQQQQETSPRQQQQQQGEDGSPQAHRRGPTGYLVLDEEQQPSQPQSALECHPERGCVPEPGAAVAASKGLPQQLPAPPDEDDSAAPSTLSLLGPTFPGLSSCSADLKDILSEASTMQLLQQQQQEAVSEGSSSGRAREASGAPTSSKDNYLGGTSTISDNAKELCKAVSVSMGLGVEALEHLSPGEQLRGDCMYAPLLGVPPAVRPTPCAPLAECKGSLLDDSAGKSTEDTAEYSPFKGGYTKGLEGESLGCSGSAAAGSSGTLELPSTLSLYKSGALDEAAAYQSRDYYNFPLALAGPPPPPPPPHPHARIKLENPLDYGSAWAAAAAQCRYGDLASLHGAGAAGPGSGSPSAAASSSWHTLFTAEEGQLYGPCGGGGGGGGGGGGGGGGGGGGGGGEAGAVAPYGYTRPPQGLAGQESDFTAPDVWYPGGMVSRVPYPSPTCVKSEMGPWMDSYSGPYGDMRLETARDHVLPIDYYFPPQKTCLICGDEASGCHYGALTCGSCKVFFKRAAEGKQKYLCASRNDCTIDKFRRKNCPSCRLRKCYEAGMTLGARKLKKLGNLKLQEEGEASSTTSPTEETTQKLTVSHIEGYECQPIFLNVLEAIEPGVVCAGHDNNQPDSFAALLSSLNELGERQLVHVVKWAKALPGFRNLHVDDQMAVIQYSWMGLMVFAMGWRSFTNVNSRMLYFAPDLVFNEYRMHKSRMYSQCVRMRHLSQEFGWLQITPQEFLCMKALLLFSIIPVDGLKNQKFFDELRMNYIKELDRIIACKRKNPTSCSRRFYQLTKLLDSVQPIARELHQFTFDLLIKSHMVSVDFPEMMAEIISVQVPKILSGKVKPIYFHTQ

Take `CC(C)(C)C(=O)O`: the Potency entry in test [1], in [2], in test [3], in [4], in test [5] and in test [6] was “inactive” each time. The Potency result (in test [8]; in test [9]; in the test with Aromatase (Homo sapiens)) was “inactive” each time. Also, in test [7], the compound was classed as inactive.
For `CC(C)c1nnc2ccc(-c3ocnc3-c3cc(F)ccc3F)cn12`, the Potency in [10] was 27.3 µM (active); in test [1], 21.7 µM (active); in test [2], 27.3 µM (active); in test [12], 54.5 µM (active). Moreover, the Potency entry in test [4], in [5], in test [6], in test [8], in test [11] and in test [9] was “inactive” each time. The Potency result in the test with Aromatase (Homo sapiens) is “inactive”. For the same compound, in test [7], the outcome was inactive.
For the compound `CC#N`, the Potency entry in test [1], in test [2], in test [3], in test [4], in test [5] and in test [6] was “inactive” each time. Moreover, the Potency result in test [13], in test [8], in [11], in [14], in [12] and in test [9] was “inactive” in each case. Further, the Potency result with Aromatase (Homo sapiens) was “inactive”. Also, the outcome in test [7] was inactive.
Consider `CCOC(=O)C(C)Oc1ccc(Oc2nc3ccc(Cl)cc3o2)cc1` (stereo not drawn), for which the Potency in [1] is 68.6 µM (active); in [2], 61.1 µM (active). Moreover, the Potency result in [3], in [4], in test [15], in test [6], in test [8] and in test [9] was “inactive” in each case. Further, the Potency result with Aromatase (Homo sapiens) was “inactive”. Moreover, the outcome in test [7] was inactive.
`CCCCC1C(=O)N(c2ccccc2)N(c2ccc(O)cc2)C1=O` (stereo not drawn): the Potency is 3.2 µM (active) in [10]; 5.69 µM (active) in [1]; 5.07 µM (active) in [2]; 12.7 µM (active) in test [15]; 3.59 µM (active) in test [5]; 3.2 µM (active) in [6]. The Potency entry (in test [16]; in [8]; in test [9]; with Aromatase (Homo sapiens)) was “inactive” throughout.
Turning to `Cc1cc(C(=C2C=CC(=Nc3ccc(S(=O)(=O)O)cc3S(=O)(=O)O)C=C2)c2ccc(Nc3ccc(S(=O)(=O)O)cc3)cc2)ccc1N`, the Potency result in test [10], in test [1], in [3], in test [4], in test [5] and in test [6] was “inactive” throughout. In addition, the Potency entry in test [13], in [8], in test [11], in [14], in test [12] and in test [9] was “inactive” in each case. Further, the Potency result with Aromatase (Homo sapiens) was “inactive”. The call in [7] was inactive.
Turning to `CCN(CC)CCNC(=O)c1ccc(NC(C)=O)cc1`, the Potency result in [10], in [1], in test [2], in test [17], in test [18] and in [16] was “inactive” each time. Moreover, the Potency entry in test [4], in test [15], in [5], in test [6], in test [13] and in test [8] was “inactive” in each case. Also, the Potency result (in test [11]; in test [14]; in test [12]; in [9]; in the test with Aromatase (Homo sapiens)) was “inactive” each time. In [7], the call was inactive.
For `CN(C)CCOC1=Cc2ccccc2Sc2ccc(Cl)cc21`, the Potency is 6.68 µM (active) in test [1], 5.96 µM (active) in test [2], 10.6 µM (active) in [5] and 9.44 µM (active) in [6]. The Potency entry in [13], in test [11], in [14], in [12] and in [9] was “inactive” throughout.
In the case of `Cc1ccc(S)cc1`, the Potency in [10] is 61.1 µM (active). For the same compound, the Potency result in test [3], in test [4], in test [5], in [11], in [14] and in test [12] was “inactive” each time. Moreover, the Potency result (in [9]; with Aromatase (Homo sapiens)) was “inactive” throughout.
On to `CC(=O)OCC(=O)[C@H]1CC[C@H]2[C@@H]3CCC4=CC(=O)CC[C@]4(C)[C@H]3CC[C@]12C`, for which the Potency entry in [3], in [17], in test [4], in test [15], in test [5] and in test [13] was “inactive” throughout. Also, the Potency entry (in test [8]; in test [11]; in test [12]; in [9]; in the test with Aromatase (Homo sapiens)) was “inactive” in each case. In addition, the Potency in test [18] is 30.1 nM (active); in test [16], 9.44 µM (active); in test [14], 4.22 µM (active). The result in test [7] was inactive.
`CCCCN(CCCC)C(=S)SSC(=S)N(CCCC)CCCC`: the Potency result in test [1], in [2], in [6], in test [13], in test [11] and in test [14] was “inactive” each time. Also, the Potency entry (in test [12]; in [9]; with Aromatase (Homo sapiens)) was “inactive” each time.
`CCOC(=N)CC(=O)OCC`: the Potency entry in test [2], in test [3], in test [5], in test [6], in [13] and in test [8] was “inactive” each time. Moreover, the Potency result (in test [11]; in test [14]; in test [9]; in the test with Aromatase (Homo sapiens)) was “inactive” in each case. Besides, the result in test [7] was inactive.
On to `CCCCCCCCCCCC[N+](C)(C)CC(=O)[O-]`, for which the Potency in test [10] was 27.3 µM (active); in [1] it was 27.3 µM (active); in test [2] it was 61.1 µM (active); in [6], 54.5 µM (active). For the same compound, the Potency result in test [4], in test [8], in [11], in test [14], in [12] and in [9] was “inactive” in each case. In addition, in the test with Aromatase (Homo sapiens), the Potency result was “inactive”. The result in [7] was inactive.
